Measured values: the supplement of paper PMC6897291
Where a name gives a salt, the structure may show the parent alone.

system: U-2932; assay: growth inhibition by drug alone (1 - RLU/untreated control) (fraction); higher = stronger inhibition; conditions: 1000 nM; time (day): 5; 177Lu-lilotomab satetraxetan 0 ug/ml
In short: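 RIVA or U-2932 cells were left untreated or pretreated for 18 h with a radiolabelled anti-CD37 antibody conjugate (~600 MBq/mg) at 0.5 µg/ml for RIVA or 1 µg/ml for U-2932. The cells were then washed and seeded at 3,000 cells/well on plates pre-printed with the Selleck Cambridge Cancer Compound library, dosed at 10/100 nM for RIVA and 10/1,000 nM for U-2932. From day 3, RealTime-Glo luminescence was read daily after 1 h at 37°C. Growth inhibition was taken as one minus RLU over the mean of the untreated no-drug wells, of which there were 48 per plate.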

SMILES | growth inhibition by drug alone
CNCc1ccc(-c2[nH]c3cc(F)cc4c3c2CCNC4=O)cc1 | 0.0516
O=C(O)c1ccc(-c2c[nH]c3ncc(-c4ccccc4)cc23)cc1C1CCCC1 | -0.0534
CC(=O)c1c(C)c2cnc(Nc3ccc(N4CCNCC4)cn3)nc2n(C2CCCC2)c1=O | -0.082
CCN(CC)CCCCNc1ncc2cc(-c3cc(OC)cc(OC)c3)c(NC(=O)NC(C)(C)C)nc2n1 | -0.071
CCC(C)(C)C(=O)O[C@H]1C[C@@H](C)C=C2C=C[C@H](C)[C@H](CC[C@@H]3C[C@@H](O)CC(=O)O3)[C@H]21 [Simvastatin (Zocor)] | -0.0695
CC[C@H](Nc1ncnc2[nH]cnc12)c1nc2cccc(F)c2c(=O)n1-c1ccccc1 | 0.289
CC(C=CC(=O)NO)=CC(C)C(=O)c1ccc(N(C)C)cc1 (stereo unspecified) [Trichostatin A (TSA)] | 0.983
COc1ccc2c3n(c(=NC(=O)c4cccnc4)nc2c1OC)CCN3 | 0.0515
NC(=O)c1ccc(-c2nc(-c3ccccn3)c(-c3ccc4c(c3)OCO4)[nH]2)cc1 | -0.0548
CNC(=O)c1cc(Oc2ccc(NC(=O)Nc3ccc(Cl)c(C(F)(F)F)c3)c(F)c2)ccn1 [Regorafenib (BAY 73-4506)] | 0.302
Cc1cnc(Nc2ccc(OCCN3CCCC3)cc2)nc1Nc1cccc(S(=O)(=O)NC(C)(C)C)c1 | -0.00563
CCOc1ccc(Nc2nc(-c3c(C)nc4ccccn34)cs2)cc1 | 0.979
CC(C)C[C@H](NC(=O)[C@H](Cc1ccccc1)NC(=O)c1cnccn1)B(O)O [Bortezomib (Velcade)] | 0.985
O=C1CN2Cc3c(ccc(Cl)c3Cl)N=C2N1 [Anagrelide] | -0.0302
Cc1cc(Nc2cc(N3CCN(C)CC3)nc(/C=C/c3ccccc3)n2)n[nH]1 | 0.0189
CCc1cc(Nc2nccc(-c3c(-c4ccc(OC)c(C(=O)Nc5c(F)cccc5F)c4)nc4ccccn34)n2)c(OC)cc1N1CCC(N2CCN(S(C)(=O)=O)CC2)CC1 | -0.0601
O=C1CN2Cc3c(ccc(Cl)c3Cl)N=C2N1 [Anagrelide hydrochloride] | 0.0817
O=C(NCCCNc1nc(Nc2cccc(NC(=O)N3CCCC3)c2)ncc1I)c1cccs1 | 0.35
CCC[C@H](NC(=O)/C(C#N)=C/c1cccc(Br)n1)c1ccccc1 | -0.0194

SMILES | growth inhibition by drug alone
COc1cc2nc(N3CCCN(C)CC3)nc(NC3CCN(Cc4ccccc4)CC3)c2cc1OC | 0.0688
C#Cc1cccc(Nc2ncnc3cc(OCCOC)c(OCCOC)cc23)c1 [Erlotinib HCl] | 0.655
CN(C)c1ccccc1CN1CCCN(Cc2ccccc2N(C)C)C1c1ccncc1 | -0.0723
COc1cc2c(NC3CCN(C)CC3)nc(N3CCCN(C)CC3)nc2cc1OCCCN(C)C | -0.125
COc1ccc(COc2cc3oc(=O)c4cc(C(C)O)ccc4c3cc2OC)cc1 (stereo unspecified) [Palomid 529] | -0.0394
CO[C@@H](C(=O)N1Cc2[nH]nc(NC(=O)c3ccc(N4CCN(C)CC4)cc3)c2C1)c1ccccc1 | 0.259
Cn1cc(C2=C(c3ccc(Cl)cc3Cl)C(=O)NC2=O)c2ccccc21 | -0.0762
CCc1ccc(CCOc2ccc(CC3SC(=O)NC3=O)cc2)nc1 (stereo unspecified) [Pioglitazone (Actos)] | -0.0516
O=C(O)C1(C(=O)O)CCC1.[NH2-].[NH2-].[Pt+2] [Carboplatin] | -0.0455
CS(=O)(=O)c1ccc(C(=O)Nc2ccc(Cl)c(-c3ccccn3)c2)c(Cl)c1 [Vismodegib (GDC-0449)] | 0.0248
OCCn1cc(-c2ccc3c(c2)CC/C3=N\O)c(-c2ccncc2)n1 | -0.146
CC[C@@H]1C(=O)N(C)c2cnc(Nc3ccc(C(=O)NC4CCN(C)CC4)cc3OC)nc2N1C1CCCC1 | 0.981
CC[C@]1(O)C[C@H]2CN(CCc3c([nH]c4ccccc34)[C@@](C(=O)OC)(c3cc4c(cc3OC)N(C=O)[C@H]3[C@@](O)(C(=O)OC)[C@H](OC(C)=O)[C@]5(CC)C=CCN6CC[C@]43[C@@H]65)C2)C1 [Vincristine] | 0.979
CC(C)(C)c1ccc(S(=O)(=O)/C=C/C#N)cc1 | 0.352
Cc1cn(-c2cc(NC(=O)c3ccc(C)c(Nc4nccc(-c5cccnc5)n4)c3)cc(C(F)(F)F)c2)cn1 [Nilotinib (AMN-107)] | -0.0481
CC(C)(C#N)c1cc(Cn2cncn2)cc(C(C)(C)C#N)c1 [Anastrozole] | -0.0146
C=CCn1c(=O)c2cnc(Nc3ccc(N4CCN(C)CC4)cc3)nc2n1-c1cccc(C(C)(C)O)n1 | 0.914
Cn1cnc(N)c2ncnc1-2 [3-Methyladenine] | -0.0282
CCc1c2c(nc3ccc(OC(=O)N4CCC(N5CCCCC5)CC4)cc13)-c1cc3c(c(=O)n1C2)COC(=O)[C@]3(O)CC [Irinotecan HCl Trihydrate (Campto)] | 0.96

same assay, conditions: 1000 nM; time (day): 6; 177Lu-lilotomab satetraxetan 0 ug/ml

SMILES | growth inhibition by drug alone
CNCc1ccc(-c2[nH]c3cc(F)cc4c3c2CCNC4=O)cc1 | 0.0343
O=C(O)c1ccc(-c2c[nH]c3ncc(-c4ccccc4)cc23)cc1C1CCCC1 | 0.0115
CC(=O)c1c(C)c2cnc(Nc3ccc(N4CCNCC4)cn3)nc2n(C2CCCC2)c1=O | -0.259
CCN(CC)CCCCNc1ncc2cc(-c3cc(OC)cc(OC)c3)c(NC(=O)NC(C)(C)C)nc2n1 | 0.0716
CCC(C)(C)C(=O)O[C@H]1C[C@@H](C)C=C2C=C[C@H](C)[C@H](CC[C@@H]3C[C@@H](O)CC(=O)O3)[C@H]21 [Simvastatin (Zocor)] | -0.0808
CC[C@H](Nc1ncnc2[nH]cnc12)c1nc2cccc(F)c2c(=O)n1-c1ccccc1 | 0.263
CC(C=CC(=O)NO)=CC(C)C(=O)c1ccc(N(C)C)cc1 (stereo unspecified) [Trichostatin A (TSA)] | 0.983
COc1ccc2c3n(c(=NC(=O)c4cccnc4)nc2c1OC)CCN3 | 0.0321
NC(=O)c1ccc(-c2nc(-c3ccccn3)c(-c3ccc4c(c3)OCO4)[nH]2)cc1 | -0.0669
CNC(=O)c1cc(Oc2ccc(NC(=O)Nc3ccc(Cl)c(C(F)(F)F)c3)c(F)c2)ccn1 [Regorafenib (BAY 73-4506)] | 0.217
Cc1cnc(Nc2ccc(OCCN3CCCC3)cc2)nc1Nc1cccc(S(=O)(=O)NC(C)(C)C)c1 | 0.00366
CCOc1ccc(Nc2nc(-c3c(C)nc4ccccn34)cs2)cc1 | 0.982
CC(C)C[C@H](NC(=O)[C@H](Cc1ccccc1)NC(=O)c1cnccn1)B(O)O [Bortezomib (Velcade)] | 0.985
O=C1CN2Cc3c(ccc(Cl)c3Cl)N=C2N1 [Anagrelide] | -0.00421
Cc1cc(Nc2cc(N3CCN(C)CC3)nc(/C=C/c3ccccc3)n2)n[nH]1 | 0.221
CCc1cc(Nc2nccc(-c3c(-c4ccc(OC)c(C(=O)Nc5c(F)cccc5F)c4)nc4ccccn34)n2)c(OC)cc1N1CCC(N2CCN(S(C)(=O)=O)CC2)CC1 | -0.147
O=C1CN2Cc3c(ccc(Cl)c3Cl)N=C2N1 [Anagrelide hydrochloride] | 0.0377
O=C(NCCCNc1nc(Nc2cccc(NC(=O)N3CCCC3)c2)ncc1I)c1cccs1 | 0.462
CCC[C@H](NC(=O)/C(C#N)=C/c1cccc(Br)n1)c1ccccc1 | -0.182

SMILES | growth inhibition by drug alone
COc1cc2nc(N3CCCN(C)CC3)nc(NC3CCN(Cc4ccccc4)CC3)c2cc1OC | 0.0239
C#Cc1cccc(Nc2ncnc3cc(OCCOC)c(OCCOC)cc23)c1 [Erlotinib HCl] | 0.621
CN(C)c1ccccc1CN1CCCN(Cc2ccccc2N(C)C)C1c1ccncc1 | -0.322
COc1cc2c(NC3CCN(C)CC3)nc(N3CCCN(C)CC3)nc2cc1OCCCN(C)C | -0.235
COc1ccc(COc2cc3oc(=O)c4cc(C(C)O)ccc4c3cc2OC)cc1 (stereo unspecified) [Palomid 529] | -0.242
CO[C@@H](C(=O)N1Cc2[nH]nc(NC(=O)c3ccc(N4CCN(C)CC4)cc3)c2C1)c1ccccc1 | 0.368
Cn1cc(C2=C(c3ccc(Cl)cc3Cl)C(=O)NC2=O)c2ccccc21 | -0.00785
CCc1ccc(CCOc2ccc(CC3SC(=O)NC3=O)cc2)nc1 (stereo unspecified) [Pioglitazone (Actos)] | 0.0915
O=C(O)C1(C(=O)O)CCC1.[NH2-].[NH2-].[Pt+2] [Carboplatin] | 0.00969
CS(=O)(=O)c1ccc(C(=O)Nc2ccc(Cl)c(-c3ccccn3)c2)c(Cl)c1 [Vismodegib (GDC-0449)] | 0.00134
OCCn1cc(-c2ccc3c(c2)CC/C3=N\O)c(-c2ccncc2)n1 | -0.12
CC[C@@H]1C(=O)N(C)c2cnc(Nc3ccc(C(=O)NC4CCN(C)CC4)cc3OC)nc2N1C1CCCC1 | 0.984
CC[C@]1(O)C[C@H]2CN(CCc3c([nH]c4ccccc34)[C@@](C(=O)OC)(c3cc4c(cc3OC)N(C=O)[C@H]3[C@@](O)(C(=O)OC)[C@H](OC(C)=O)[C@]5(CC)C=CCN6CC[C@]43[C@@H]65)C2)C1 [Vincristine] | 0.984
CC(C)(C)c1ccc(S(=O)(=O)/C=C/C#N)cc1 | 0.365
Cc1cn(-c2cc(NC(=O)c3ccc(C)c(Nc4nccc(-c5cccnc5)n4)c3)cc(C(F)(F)F)c2)cn1 [Nilotinib (AMN-107)] | -0.136
CC(C)(C#N)c1cc(Cn2cncn2)cc(C(C)(C)C#N)c1 [Anastrozole] | -0.259
C=CCn1c(=O)c2cnc(Nc3ccc(N4CCN(C)CC4)cc3)nc2n1-c1cccc(C(C)(C)O)n1 | 0.936
Cn1cnc(N)c2ncnc1-2 [3-Methyladenine] | -0.00202
CCc1c2c(nc3ccc(OC(=O)N4CCC(N5CCCCC5)CC4)cc13)-c1cc3c(c(=O)n1C2)COC(=O)[C@]3(O)CC [Irinotecan HCl Trihydrate (Campto)] | 0.976
